The nature of assay [1]: AP1 Signaling Pathway (AID 357).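 Also: ME-180 reporter cells stimulated with EGF at its EC50 level; % is scaled to controls: 0 for no effect and ±100 for the full control effect.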 Conditions: ME-180 AP-1-bla reporter, EGF-induced, beta-lactamase ratio, 5 h. In outline:
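Read-out was the 460nm/530nm emission ratio (excitation 405nm) after CCF4 loading for 2.5 hours at room temperature. Cells carried an AP-1-driven beta-lactamase reporter, were stimulated with EC50 EGF plus compound for 5 hours, and AC50 values came from titrations.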

For assay [2], the target named is Cytochrome P450 1A2 (Homo sapiens) (UniProt P05177). The assay is described as follows: p450-cyp1a2 (AID 410; calls by dose curve; also: potency is read from the fitted curve at half-maximal effect;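 as to activity change, negative = inhibition: -100% = full effect of reference inhibitor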). The settings on record: recombinant CYP1A2, luciferin-ME demethylation, luminescence; series mostly up to 57 µM. In outline:
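Read-out is luminescence from luciferin produced by CYP1A2 demethylation of Luciferin-ME (100uM, at Km). Detection reagent stopped the 60 min NADPH-dependent reaction; signals were normalized to 57 uM furafylline.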

Assay [3] is described as follows: NFAT Signaling Pathway (AID 444).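 Also: carbachol stimulus at about its EC50 of 1 µM final; % is scaled to controls: 0 for no effect and ±100 for the full control effect.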 The settings on record: Jurkat NFAT-bla M1, carbachol, beta-lactamase ratio, 5 h; at 38 µM (top of the series) unless noted. The essentials: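 Jurkat cells with NFAT-driven β-lactamase reporter and co-expressed M1 receptor, stimulated with carbachol (final 1 uM, ~EC50), compound titration, 5 h at 37 °C. CCF4 loaded 1 h at RT; 460/530 nm ratio gave %activity and AC50.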

Assay [4] is described as follows: Stat Signaling Pathway (AID 446).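 Also: ME-180 cervical cancer cells given 40 pM IL-6 alongside compound; SIE-controlled beta-lactamase reporter measured as 460/530 nm FRET emission ratio; % is scaled to controls: 0 for no effect and ±100 for the full control effect.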 The settings on record: ME-180 (cervical carcinoma) SIE beta-lactamase reporter, IL-6 stimulated, 5 h. The essentials:
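Overnight-plated ME-180 cells bearing a STAT Inducible Element beta-lactamase reporter; 5 h co-exposure to compound and 40 pM IL-6; values normalized to 300 pM IL-6 and 125 nM JAK inhibitor controls.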

Assay [5] concerns the target Glucocorticoid receptor (Homo sapiens) (UniProt P04150). The assay is described as follows: GR-GFP Redistribution (AID 450;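 active = compounds whose dose series gives a full or clear partial fitted curve of increased nuclear translocation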; also: potency is read from the fitted curve at half-maximal effect). The settings on record: U2OS GR-GFP nuclear translocation, laser cytometry, 2 h.
The target in assay [6] is Mitogen-activated protein kinase 10 (Mus musculus) (UniProt Q61831). Briefly: JNK3 AlphaScreen Assay (AID 530).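 Also: kinase came from lysate of stimulated human HepG2 cells; signal reports phosphorylation of biotinylated GST-cJun 1-79 at Ser73 with 10 µM ATP; % is scaled to controls: 0 for no effect and ±100 for the full control effect.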 The settings on record: JNK3 lysate, c-Jun phosphorylation; series mostly up to 57.1 µM. In outline: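 HepG2 lysate (IL-1b/TNFa pre-activated) + biotin-GST-cJun 1-79 + anti-pSer73 cJun; cpd titration, 15 min RT; ATP 10 uM start; Tris pH 7.6, MgCl2, DTT, vanadate; beads in EDTA buffer; AlphaScreen.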

For assay [7], the target named is Glucocorticoid receptor (Homo sapiens) (UniProt P04150). Briefly: GR-EFC Redistribution (AID 451; calls by dose curve; also: potency is read from the fitted curve at half-maximal effect). The settings on record: CHO-K1 GR-EFC translocation, beta-gal luminescence, 2 h. In outline:
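CHO-K1 cells expressing nuclear EA and GR-ED fragments of b-gal; compounds titrated up to 46 uM final, 2 h at 37 C. GR nuclear translocation read as complemented b-gal luminescence after 1 h RT detection.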

Here are results for ten molecules from PubChem BioAssay (NCATS).

Molecules are shown by their SMILES. “And” between values parts separate entries of the source, which are not always exact repeats. Equal values may be shown once. A number with no mark means an inactive call. Records with an inconclusive call do not appear. The source made the active and inactive calls. Unless noted, calls follow the shape of the dose curve; as a rule, active = well fitted curve in either direction with a large enough effect (not every such curve was filed as active); inconclusive = small, poorly fitted or top-dose-only effect, or another doubt; inactive = flat fitted curve, though single readings scatter.

Chain of Cytochrome P450 1A2 (Homo sapiens) (P05177 whole entry, looked up): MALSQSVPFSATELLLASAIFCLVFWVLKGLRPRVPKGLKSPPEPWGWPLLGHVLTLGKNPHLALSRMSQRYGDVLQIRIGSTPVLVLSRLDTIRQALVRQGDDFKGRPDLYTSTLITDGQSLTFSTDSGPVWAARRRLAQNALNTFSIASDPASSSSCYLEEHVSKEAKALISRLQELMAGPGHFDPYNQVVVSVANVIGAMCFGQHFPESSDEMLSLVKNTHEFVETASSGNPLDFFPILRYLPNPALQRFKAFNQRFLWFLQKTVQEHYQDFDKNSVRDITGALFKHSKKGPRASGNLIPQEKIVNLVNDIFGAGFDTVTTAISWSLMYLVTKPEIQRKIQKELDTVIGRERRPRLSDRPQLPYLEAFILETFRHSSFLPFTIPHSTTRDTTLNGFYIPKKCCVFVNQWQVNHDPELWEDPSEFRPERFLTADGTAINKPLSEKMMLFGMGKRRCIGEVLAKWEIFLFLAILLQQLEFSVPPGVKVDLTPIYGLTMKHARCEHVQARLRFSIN
Chain of Glucocorticoid receptor (Homo sapiens) (P04150 whole entry, looked up, the tested form may be a part): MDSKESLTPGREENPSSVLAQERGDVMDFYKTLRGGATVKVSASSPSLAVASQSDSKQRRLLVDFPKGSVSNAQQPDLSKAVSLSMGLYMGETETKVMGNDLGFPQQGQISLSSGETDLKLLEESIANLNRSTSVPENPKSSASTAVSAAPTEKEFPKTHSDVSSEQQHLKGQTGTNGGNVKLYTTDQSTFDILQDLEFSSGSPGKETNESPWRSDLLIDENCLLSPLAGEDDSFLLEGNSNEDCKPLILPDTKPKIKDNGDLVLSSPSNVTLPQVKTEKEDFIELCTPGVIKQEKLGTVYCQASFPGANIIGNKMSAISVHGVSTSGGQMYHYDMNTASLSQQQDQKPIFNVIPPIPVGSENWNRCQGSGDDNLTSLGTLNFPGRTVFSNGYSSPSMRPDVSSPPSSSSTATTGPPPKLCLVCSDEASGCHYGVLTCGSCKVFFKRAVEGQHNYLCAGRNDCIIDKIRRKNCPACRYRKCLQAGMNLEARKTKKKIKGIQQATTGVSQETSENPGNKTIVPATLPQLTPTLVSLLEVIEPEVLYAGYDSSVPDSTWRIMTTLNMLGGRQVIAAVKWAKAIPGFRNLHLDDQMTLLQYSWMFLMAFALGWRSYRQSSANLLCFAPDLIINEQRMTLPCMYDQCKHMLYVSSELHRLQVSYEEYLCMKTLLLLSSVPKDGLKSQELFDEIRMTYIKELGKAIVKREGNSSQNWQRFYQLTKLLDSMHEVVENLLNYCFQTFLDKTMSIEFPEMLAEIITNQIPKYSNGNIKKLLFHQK

For `CC1(C)CCC=[N+]1[O-]`, the activity change, negative = inhibition was -4.03% in assay [1] (at 38 µM (top of the series)) and -6.56% in assay [3]. For the same molecule, the Potency entry in assay [2] and in assay [6] was “inactive” each time. For the same molecule, the activity, negative = inhibition in assay [4] (at 38 µM (top of the series)) was 4.29%. Besides, in assay [5], the Potency is more than 46 µM.
On to `COc1cc(OC)c(/C=C2/C(=O)Nc3ccccc32)c(OC)c1`, for which the activity change, negative = inhibition is -28.2% in assay [1] (at 38 µM (top of the series)) and -8.19% in assay [3]. Besides, the results for the Potency in assay [2] and in assay [5] were 0.501 µM (active) and more than 46 µM, respectively. Besides, the Potency result in assay [6] is “inactive”.
As for `CCCCN1CCC(n2c(=O)[nH]c3ccccc32)CC1`, the activity change, negative = inhibition in assay [1] (at 38 µM (top of the series)) is -4.94%; in assay [3] it was 4.7%. Further, the Potency entry in assay [2] is “inactive”. The Potency in assay [5] and in assay [7] was more than 46 µM in each case.
On to `COc1cccc(C(=O)NCCN2CCN(c3ccc(Cl)cc3)CC2)c1`, for which, in assay [1] (at 38 µM (top of the series)), the activity change, negative = inhibition was -7.5%. The Potency in assay [2] was 12.6 µM (active); in assay [5], more than 46 µM; in assay [7], more than 46 µM. In addition, the activity, negative = inhibition in assay [4] (at 38 µM (top of the series)) was 0.921%.
`Nc1cc(-c2ccncc2)c[nH]c1=O`: the activity change, negative = inhibition in assay [1] (at 17.2 µM (top of the series)) was -9.46%; in assay [3], -1.83% [at 17.2 µM]. Also, the Potency is 15.8 µM (active) in assay [2] and more than 20.6 µM in assay [5]. Moreover, the activity, negative = inhibition in assay [4] (at 17.2 µM (top of the series)) is -17.5%. The Potency result in assay [6] was “inactive”.
As to `O=C(O)c1ccccc1Nc1cccc(C(F)(F)F)c1`, the activity change, negative = inhibition in assay [1] (at 17.2 µM (top of the series)) was -4.38% and -13.2%; in assay [3] it was -44% [at 17.2 µM]. The Potency is 3.98 µM (active) in assay [2] and more than 20.6 µM in assay [5]. For the same molecule, in assay [4] (at 17.2 µM (top of the series)), the activity, negative = inhibition was -14.4% and -17.3%. The Potency entry in assay [6] is “inactive”.
Turning to `O=C(c1cc(O)c(O)c([N+](=O)[O-])c1)c1ccccc1F`, the figures for the activity change, negative = inhibition in assay [1] (at 38 µM (top of the series)) and in assay [3] were -17.8% and 0.576%, respectively. Also, the Potency result in assay [2] was “inactive”. The activity, negative = inhibition in assay [4] (at 38 µM (top of the series)) is -12.2%. Besides, the Potency in assay [5] was more than 46 µM.
For `O=C(O)c1cc(=O)c2c(Cl)cc(Cl)cc2[nH]1`, the activity change, negative = inhibition is -8.48% in assay [1] (at 38 µM (top of the series)) and 0.544% in assay [3]. In addition, the Potency entry in assay [2] was “inactive”. Also, in assay [4] (at 38 µM (top of the series)), the activity, negative = inhibition is 15.7%. In addition, the Potency in assay [5] and in assay [7] was more than 46 µM in each case.
In the case of `CN(C)c1nc(N)c(C(=O)N=C(N)N)nc1Cl`, the activity change, negative = inhibition in assay [1] (at 38 µM (top of the series)) is 10.7%; in assay [3], -15.7%. Moreover, the Potency in assay [2] was 1 µM (active); in assay [5], more than 46 µM; in assay [7], more than 46 µM. The activity, negative = inhibition in assay [4] (at 38 µM (top of the series)) was 19%.
`CC(C)(C=O)Cc1cc(C(C)(C)C)c(O)c(C(C)(C)C)c1`: the activity change, negative = inhibition in assay [1] (at 38 µM (top of the series)) is 5.89%; in assay [3], -17.5%. Moreover, the values for the Potency in assay [2] and in assay [5] were 25.1 µM (active) and more than 46 µM, respectively. Also, the activity, negative = inhibition in assay [4] (at 38 µM (top of the series)) was -12.1%. Besides, the Potency result in assay [6] is “inactive”.
